# Reference: PMC7819943, “Rice protein-binding microarrays: a tool to detect cis-acting elements near promoter regions in rice”
# The full ranking holds about 68,000 sequences; the median of “fluorescence intensity (a.u.)” is about 9,100, and the highest 2% start at about 16,000. The sample holds the highest values, similar sequences and a random draw of the others, so the mix is not that of the screen.
# Target: OsWRKY34 (Oryza sativa, UniProt Q0JBA9 1-250)
# Experiment: protein-binding microarray (RPBM); PBS, 2% BSA, 51.3 ng/ul salmon testes DNA, 50 uM zinc acetate, 200 nM TF, 25 C, 1 h; high values mean tight binding
# Conditions: protein: recombinant; tags: N-terminal polyhistidine and DsRed monomer fusion (pET32a); label: CyDye5-dUTP incorporated in the synthesized complementary strand; 3' TTTTT single-stranded linker to array surface; dsDNA, one strand shown
# How it was run: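 Transcription factors, each fused N-terminally to a polyhistidine tag and DsRed, were expressed in E. coli BL21-CodonPlus and purified on Ni–NTA. A custom Agilent array was made double-stranded by primer extension with Cy5-dUTP and blocked with 2% BSA. It was incubated with 200 nM protein in PBS, 2% BSA, salmon testes DNA and 50 µM zinc acetate at 25 °C for 1 h, then washed. The binding signal is per-feature fluorescence intensity (arbitrary units) read on an Axon 4000B scanner.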
# Sequence of OsWRKY34 (Q0JBA9 entry or part of it): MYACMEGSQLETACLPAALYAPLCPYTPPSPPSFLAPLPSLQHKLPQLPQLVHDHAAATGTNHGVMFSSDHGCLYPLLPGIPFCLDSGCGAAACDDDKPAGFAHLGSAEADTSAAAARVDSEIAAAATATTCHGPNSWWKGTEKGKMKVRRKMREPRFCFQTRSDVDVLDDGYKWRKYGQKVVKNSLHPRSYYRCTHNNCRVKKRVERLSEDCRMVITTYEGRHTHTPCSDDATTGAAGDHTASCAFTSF
row,Sequence,binding signal
1,AATGTTTGGGTTCGAATTTAGTGGGTGGGTTTGGAGTTTGCGGAGTCACCTAGTGCAG,12800 fluorescence intensity (a.u.)
2,AAACTTGAAGAAATTTGACTTTAGCTAAAGTCAAAACATCCGGAGTCACCTAGTGCAG,10600 fluorescence intensity (a.u.)
3,TCGCTAGGAGTGGTGGTGGTGGTGGGAGGAGGAGGCGATGCGGAGTCACCTAGTGCAG,13000 fluorescence intensity (a.u.)
4,CTACTTATCATCCATTTAAACATGCTACTAGTCATTCTTCCGGAGTCACCTAGTGCAG,10200 fluorescence intensity (a.u.)
5,TAGGGTTTGGATGGATAGGGTATATGAGGGTAATTTAGGCCGGAGTCACCTAGTGCAG,8450 fluorescence intensity (a.u.)
6,CCATCATATTTGACTATTTTCAGGTGTTAGTTTGGACGATCGGAGTCACCTAGTGCAG,9210 fluorescence intensity (a.u.)
7,ACAAATGGTCAAACGTTGATAAAAAAGTCAACGGCGTCATCGGAGTCACCTAGTGCAG,20600 fluorescence intensity (a.u.)
8,TATCACGATATTCTACCTCGCTCTCATGGGCTAGATCACCCGGAGTCACCTAGTGCAG,9500 fluorescence intensity (a.u.)
9,CCCACATTTTTTCTTCTCACTTATATGTGGGTCCCATAATCGGAGTCACCTAGTGCAG,8640 fluorescence intensity (a.u.)
10,ATGGCCGCTGTCTTATGTCGTCTCGTTCAAATAAAATCTCCGGAGTCACCTAGTGCAG,8370 fluorescence intensity (a.u.)
11,GCTCGCCCGTCTTTCGCTCTGCCCGCAGCCCGCCGCCGCTCGGAGTCACCTAGTGCAG,14000 fluorescence intensity (a.u.)
12,TCTTTTGTATAGCACTGTACCGTATACAACACTGAATACACGGAGTCACCTAGTGCAG,8080 fluorescence intensity (a.u.)
13,ACACCGGCCGCCGAGCTCGCCTCCTCTCTTGTCGCCCACACGGAGTCACCTAGTGCAG,10100 fluorescence intensity (a.u.)
14,GTGGCGGCGGGTGGGGCCCATCTCATGGCTGCTGCCTCTGCGGAGTCACCTAGTGCAG,10800 fluorescence intensity (a.u.)
15,TGTTTGACGCCGTTGACTTTTTAGCACATGTTTGACCGTTCGGAGTCACCTAGTGCAG,43600 fluorescence intensity (a.u.)
16,AATACGGTTTGGAAGGGATCTTTTTTGGTTGGTTGCACTGCGGAGTCACCTAGTGCAG,9650 fluorescence intensity (a.u.)
17,TGTGCCTCCGGATTTGACCTTTCCTCGAACCTTCTTCTTCCGGAGTCACCTAGTGCAG,13300 fluorescence intensity (a.u.)
18,CGCCGGTACGTTTTCCCCGCCGCCGCCTTTCCGGCCGGCCCGGAGTCACCTAGTGCAG,8950 fluorescence intensity (a.u.)
19,GCGTGTGTTGTGAGATGTATTATGTTGTGCTTTGTATTTTCGGAGTCACCTAGTGCAG,14900 fluorescence intensity (a.u.)
20,TCATACATGTGATCACTCACTCACTCTCACACACACTCTCCGGAGTCACCTAGTGCAG,10100 fluorescence intensity (a.u.)
21,CTTCTGTCATATCACCTTGCCGCTGCTTCTGATCATCTCCCGGAGTCACCTAGTGCAG,8670 fluorescence intensity (a.u.)

row,Sequence,binding signal
1,GAGCGGGGCGGGGCTGCATTTGGCGTCGCGATGGACCTCACGGAGTCACCTAGTGCAG,12600 fluorescence intensity (a.u.)
2,ACTCCCTCCGTTTCAAAATGTTTGACACCGTTGACTTTTTCGGAGTCACCTAGTGCAG,18500 fluorescence intensity (a.u.)
3,TTCTCTTTTATCTGTTTGCTTCCTATAAATTCTACGCGATCGGAGTCACCTAGTGCAG,8480 fluorescence intensity (a.u.)
4,CGATCTTGCCCTGGTTGGTTGGTGGTGGTGGTGGGTTTTGCGGAGTCACCTAGTGCAG,37100 fluorescence intensity (a.u.)
5,ATCTCTTTTGCATTTGTTCGTCCCTTTCGTTTTCAACTTGCGGAGTCACCTAGTGCAG,9290 fluorescence intensity (a.u.)
6,ACTTCTTTAGGCGTTGACTTCTCCCTTTTCCTTTACTATTCGGAGTCACCTAGTGCAG,14800 fluorescence intensity (a.u.)
7,GGCGGGGCAGACGGAGGCCGACGGCTGCAGCGGGCTGGGGCGGAGTCACCTAGTGCAG,9010 fluorescence intensity (a.u.)
8,CACTTTATTTTTGAAAATTCGGGTGGGTAAGCTGGTGACTCGGAGTCACCTAGTGCAG,19200 fluorescence intensity (a.u.)
9,CTAGATTCGTTTTTTATGGGGTGGAGGGAGTACATGCCTTCGGAGTCACCTAGTGCAG,12800 fluorescence intensity (a.u.)
10,AACCCACAATTACGCGGCGGTGCATTCTCGTTGCTTTGACCGGAGTCACCTAGTGCAG,11400 fluorescence intensity (a.u.)
11,ATACAATCTACTTGAATCGTTTTTTCTTTACTTTTCAGTTCGGAGTCACCTAGTGCAG,9840 fluorescence intensity (a.u.)
12,TGTTGTCGTCGTCCCTCTTCCTTTCCTTTCCTTTCCTTGCCGGAGTCACCTAGTGCAG,8870 fluorescence intensity (a.u.)
13,GGGGCGGAAACGGGCGAGGGAGGCGCGGGGAGGGTTTAAACGGAGTCACCTAGTGCAG,22600 fluorescence intensity (a.u.)
14,GAAGGTTGCTGTTGCTTGTTGTTGGTAGTGTCTTGTGTGCCGGAGTCACCTAGTGCAG,9090 fluorescence intensity (a.u.)
15,TGTGGTGTGCTTGAGGTGCTTTTGAGTTTTAAATAGATTACGGAGTCACCTAGTGCAG,8520 fluorescence intensity (a.u.)
16,ATGGAGGCGGTGGTCGGAGGTGGCAGACGATGCTCGGGGACGGAGTCACCTAGTGCAG,8040 fluorescence intensity (a.u.)
17,TTAGTATAGCTGTATTCTTCCCAACTTCCTATTTTCCTCTCGGAGTCACCTAGTGCAG,8540 fluorescence intensity (a.u.)
18,TGCTGGTGGTGGTGGTGGGGATCGAGCCGCTCGCTTCGACCGGAGTCACCTAGTGCAG,11700 fluorescence intensity (a.u.)
19,GATTCATCTTGCCCTCAAAGTTTCCTGCTTTGTTTGATCACGGAGTCACCTAGTGCAG,9520 fluorescence intensity (a.u.)
20,TAGCTTAATATTTTTTTTCTCGCTAGCTTTATTTAAAATGCGGAGTCACCTAGTGCAG,8170 fluorescence intensity (a.u.)
21,GCTCCGACTCCCTGTTTCCTGGTCCTCTTTTACACCGGCTCGGAGTCACCTAGTGCAG,15100 fluorescence intensity (a.u.)
